# Reference: ChEMBL document CHEMBL3988442, “University of Dundee, Small-Polar-MMV Screening Library” (2021)
# For some assays here: Measured potencies and affinities stand elsewhere.
# Columns and labels:
# Parameters in all cases: scale not given: direction of the effect not stated beside the values
# [1] = target: Protein translocase subunit SecA (Escherichia coli (strain K12)) (UniProt P10408); experiment: Assay to Identify E. coli SecA ATPase Inhibitors; assay type: functional; settings: 30 µM
# Chain of Protein translocase subunit SecA (Escherichia coli (strain K12)) (P10408 whole entry): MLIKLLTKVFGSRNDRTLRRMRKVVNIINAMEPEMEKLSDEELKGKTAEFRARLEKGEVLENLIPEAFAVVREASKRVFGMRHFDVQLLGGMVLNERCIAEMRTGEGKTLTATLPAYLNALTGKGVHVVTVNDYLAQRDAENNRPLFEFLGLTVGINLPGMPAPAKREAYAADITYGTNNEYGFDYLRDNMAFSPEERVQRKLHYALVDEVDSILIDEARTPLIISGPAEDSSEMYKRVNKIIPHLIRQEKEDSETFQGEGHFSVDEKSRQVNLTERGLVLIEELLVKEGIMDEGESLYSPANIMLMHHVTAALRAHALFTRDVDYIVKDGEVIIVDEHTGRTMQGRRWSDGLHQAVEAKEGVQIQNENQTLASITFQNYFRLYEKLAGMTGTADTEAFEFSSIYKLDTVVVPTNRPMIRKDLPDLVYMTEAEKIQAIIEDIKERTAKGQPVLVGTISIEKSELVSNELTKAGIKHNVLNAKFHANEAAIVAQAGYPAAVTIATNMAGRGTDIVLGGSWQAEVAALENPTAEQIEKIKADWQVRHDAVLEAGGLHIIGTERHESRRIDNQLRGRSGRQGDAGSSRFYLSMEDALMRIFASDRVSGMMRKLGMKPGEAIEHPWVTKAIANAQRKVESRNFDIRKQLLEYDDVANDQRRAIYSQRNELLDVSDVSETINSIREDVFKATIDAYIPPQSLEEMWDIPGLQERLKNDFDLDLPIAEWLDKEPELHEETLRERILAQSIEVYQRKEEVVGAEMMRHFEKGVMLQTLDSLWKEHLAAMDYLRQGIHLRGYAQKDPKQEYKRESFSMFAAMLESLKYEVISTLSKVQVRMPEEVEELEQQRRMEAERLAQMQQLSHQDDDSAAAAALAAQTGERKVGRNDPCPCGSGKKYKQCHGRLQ
# [2] = target: T1, Ubiquitin-activating enzyme e1, putative (Leishmania donovani (strain BPK282A1)) (UniProt E9BSI1); experiment: Leishmania donovani Ubiquitin Activating Enzyme (LdE1); assay type: functional; settings: 30 µM
# T1 sequence (whole entry): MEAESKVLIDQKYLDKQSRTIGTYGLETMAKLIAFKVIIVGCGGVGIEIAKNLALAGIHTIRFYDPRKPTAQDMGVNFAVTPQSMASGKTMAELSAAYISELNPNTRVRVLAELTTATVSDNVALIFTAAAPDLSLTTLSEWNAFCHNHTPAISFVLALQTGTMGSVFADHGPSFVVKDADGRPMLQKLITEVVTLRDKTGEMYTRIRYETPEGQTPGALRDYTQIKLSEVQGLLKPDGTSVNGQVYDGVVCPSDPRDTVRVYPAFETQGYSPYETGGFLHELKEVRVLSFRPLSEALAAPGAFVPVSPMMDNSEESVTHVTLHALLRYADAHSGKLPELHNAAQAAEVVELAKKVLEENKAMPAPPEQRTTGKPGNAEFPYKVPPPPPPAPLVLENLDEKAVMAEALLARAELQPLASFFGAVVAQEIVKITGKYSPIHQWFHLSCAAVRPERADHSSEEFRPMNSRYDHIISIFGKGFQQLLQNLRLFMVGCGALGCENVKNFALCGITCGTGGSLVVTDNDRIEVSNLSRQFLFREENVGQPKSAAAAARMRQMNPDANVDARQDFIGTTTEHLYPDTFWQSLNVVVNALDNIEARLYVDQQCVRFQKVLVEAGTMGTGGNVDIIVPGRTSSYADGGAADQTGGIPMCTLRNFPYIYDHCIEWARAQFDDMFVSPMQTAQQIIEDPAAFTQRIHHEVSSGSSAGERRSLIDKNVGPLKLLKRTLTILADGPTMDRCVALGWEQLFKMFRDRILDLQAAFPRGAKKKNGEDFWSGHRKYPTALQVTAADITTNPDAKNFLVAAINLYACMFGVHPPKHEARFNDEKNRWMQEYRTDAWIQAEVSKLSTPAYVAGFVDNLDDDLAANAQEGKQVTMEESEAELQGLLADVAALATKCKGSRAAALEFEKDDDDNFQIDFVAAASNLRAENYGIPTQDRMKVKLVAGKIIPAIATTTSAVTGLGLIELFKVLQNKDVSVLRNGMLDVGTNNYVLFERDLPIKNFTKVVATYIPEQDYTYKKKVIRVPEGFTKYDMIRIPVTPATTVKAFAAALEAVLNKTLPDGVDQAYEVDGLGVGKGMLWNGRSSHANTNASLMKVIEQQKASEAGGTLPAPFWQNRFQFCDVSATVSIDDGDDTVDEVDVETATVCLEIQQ
# [3] = target: Sialic acid-binding Ig-like lectin 9 (Homo sapiens) (UniProt Q9Y336); experiment: Hs-Siglec9 ALPHAscreen SOP 20170721; settings: 10 µM
# Chain of Sialic acid-binding Ig-like lectin 9 (Homo sapiens) (Q9Y336 whole entry): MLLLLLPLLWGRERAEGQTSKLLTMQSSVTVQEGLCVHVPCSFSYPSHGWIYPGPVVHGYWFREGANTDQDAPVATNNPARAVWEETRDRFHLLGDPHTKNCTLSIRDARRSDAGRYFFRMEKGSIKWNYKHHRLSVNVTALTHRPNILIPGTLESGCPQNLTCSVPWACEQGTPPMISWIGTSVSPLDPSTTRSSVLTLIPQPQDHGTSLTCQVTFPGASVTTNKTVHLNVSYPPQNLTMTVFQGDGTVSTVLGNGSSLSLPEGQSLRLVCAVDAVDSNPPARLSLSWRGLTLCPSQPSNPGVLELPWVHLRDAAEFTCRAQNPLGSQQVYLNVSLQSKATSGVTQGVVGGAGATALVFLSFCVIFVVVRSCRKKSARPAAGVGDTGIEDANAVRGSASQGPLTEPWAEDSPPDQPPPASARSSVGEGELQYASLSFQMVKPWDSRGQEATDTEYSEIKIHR
# [4] = test system: Trypanosoma cruzi; experiment: Trypanosoma cruzi phosphomannomutase and mannose-1-phosphate guanylyltransferase assay; assay type: functional; settings: 10 µM
# [5] = target: T2, Arginase-2, mitochondrial (Homo sapiens) (UniProt P78540); experiment: in vitro enzyme assay to detect the production of urea directly proportional to the activity of Arginase II; assay type: functional; settings: 33.3 µM; further: in the data most compounds retested in dose-response had high values
# T2 sequence (whole entry): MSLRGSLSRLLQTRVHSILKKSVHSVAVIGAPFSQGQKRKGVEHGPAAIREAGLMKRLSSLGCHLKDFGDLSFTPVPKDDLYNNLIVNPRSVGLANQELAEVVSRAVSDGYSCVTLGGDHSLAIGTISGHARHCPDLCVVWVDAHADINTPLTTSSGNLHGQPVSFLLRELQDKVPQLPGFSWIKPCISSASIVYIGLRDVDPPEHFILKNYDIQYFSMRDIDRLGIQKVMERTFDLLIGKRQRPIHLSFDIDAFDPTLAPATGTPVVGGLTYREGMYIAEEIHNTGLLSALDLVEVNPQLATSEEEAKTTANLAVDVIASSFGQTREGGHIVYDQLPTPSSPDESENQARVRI
# [6] = target: T3, Proteasome subunit beta (Trypanosoma cruzi) (UniProt O96673); experiment: Trypanosoma cruzi proteasome chymotrypsin-like activity (TcProtChymo) assay.; further: in the data most compounds retested in dose-response had high values; assay type: functional; settings: 9.37 µM
# T3 sequence (whole entry): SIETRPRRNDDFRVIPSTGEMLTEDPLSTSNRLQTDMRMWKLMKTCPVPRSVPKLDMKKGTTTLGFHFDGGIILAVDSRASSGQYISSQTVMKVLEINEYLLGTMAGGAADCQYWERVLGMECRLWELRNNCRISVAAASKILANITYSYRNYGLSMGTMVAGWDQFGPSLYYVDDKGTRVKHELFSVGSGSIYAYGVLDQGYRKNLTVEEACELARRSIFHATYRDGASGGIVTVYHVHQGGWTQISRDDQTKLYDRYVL
# [7] = species: Homo sapiens; experiment: To identify inhibition of the IFN signalling (Jak-Stat) pathway via expression of an eGFP reporter gene under the control of an IFN-stimulated response element (ISRE) containing MxA promoter.; assay type: functional; settings: 30 µM
# [8] = target: T4, Tyrosyl-tRNA synthetase, putative (Trypanosoma cruzi (strain CL Brener)) (UniProt Q4DSP6); experiment: Trypanosoma cruzi tyrosyl tRNA synthetase (TcYRS) _High Tyrosine SOP; assay type: functional; settings: 30 µM; further: in the data most compounds retested in dose-response had high values
# T4 sequence (whole entry): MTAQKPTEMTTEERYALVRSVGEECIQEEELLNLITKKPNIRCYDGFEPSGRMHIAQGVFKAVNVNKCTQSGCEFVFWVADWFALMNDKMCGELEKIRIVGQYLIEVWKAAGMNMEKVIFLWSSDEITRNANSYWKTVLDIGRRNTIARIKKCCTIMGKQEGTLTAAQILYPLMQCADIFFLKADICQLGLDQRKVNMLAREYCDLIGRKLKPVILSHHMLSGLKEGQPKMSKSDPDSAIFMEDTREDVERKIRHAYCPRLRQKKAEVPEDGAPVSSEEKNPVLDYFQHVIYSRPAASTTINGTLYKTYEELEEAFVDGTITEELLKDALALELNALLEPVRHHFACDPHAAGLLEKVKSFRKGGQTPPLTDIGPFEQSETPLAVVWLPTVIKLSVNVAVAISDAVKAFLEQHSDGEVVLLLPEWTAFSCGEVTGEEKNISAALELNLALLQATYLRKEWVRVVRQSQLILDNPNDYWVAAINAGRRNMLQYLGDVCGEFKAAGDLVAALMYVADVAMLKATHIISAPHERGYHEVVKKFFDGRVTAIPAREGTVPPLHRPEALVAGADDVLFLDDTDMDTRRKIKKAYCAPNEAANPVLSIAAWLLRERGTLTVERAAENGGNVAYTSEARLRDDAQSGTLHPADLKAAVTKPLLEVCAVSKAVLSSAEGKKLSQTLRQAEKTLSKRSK
# [9] = target: T4, Tyrosyl-tRNA synthetase, putative (Trypanosoma cruzi (strain CL Brener)); experiment: Trypanosoma cruzi tyrosyl tRNA synthetase (TcYRS) SOP; assay type: functional; settings: 30 µM
# [10] = target: Chromo domain-containing protein 1 (Saccharomyces cerevisiae (strain ATCC 204508 / S288c) (Baker's yeast)) (UniProt P32657); experiment: ScCHD-1 Enzyme Inhibition Assay; assay type: functional; settings: 30 µM; further: in the data most compounds retested in dose-response had high values
# Chain of Chromo domain-containing protein 1 (Saccharomyces cerevisiae (strain ATCC 204508 / S288c) (Baker's yeast)) (P32657 whole entry, the tested form may be a part): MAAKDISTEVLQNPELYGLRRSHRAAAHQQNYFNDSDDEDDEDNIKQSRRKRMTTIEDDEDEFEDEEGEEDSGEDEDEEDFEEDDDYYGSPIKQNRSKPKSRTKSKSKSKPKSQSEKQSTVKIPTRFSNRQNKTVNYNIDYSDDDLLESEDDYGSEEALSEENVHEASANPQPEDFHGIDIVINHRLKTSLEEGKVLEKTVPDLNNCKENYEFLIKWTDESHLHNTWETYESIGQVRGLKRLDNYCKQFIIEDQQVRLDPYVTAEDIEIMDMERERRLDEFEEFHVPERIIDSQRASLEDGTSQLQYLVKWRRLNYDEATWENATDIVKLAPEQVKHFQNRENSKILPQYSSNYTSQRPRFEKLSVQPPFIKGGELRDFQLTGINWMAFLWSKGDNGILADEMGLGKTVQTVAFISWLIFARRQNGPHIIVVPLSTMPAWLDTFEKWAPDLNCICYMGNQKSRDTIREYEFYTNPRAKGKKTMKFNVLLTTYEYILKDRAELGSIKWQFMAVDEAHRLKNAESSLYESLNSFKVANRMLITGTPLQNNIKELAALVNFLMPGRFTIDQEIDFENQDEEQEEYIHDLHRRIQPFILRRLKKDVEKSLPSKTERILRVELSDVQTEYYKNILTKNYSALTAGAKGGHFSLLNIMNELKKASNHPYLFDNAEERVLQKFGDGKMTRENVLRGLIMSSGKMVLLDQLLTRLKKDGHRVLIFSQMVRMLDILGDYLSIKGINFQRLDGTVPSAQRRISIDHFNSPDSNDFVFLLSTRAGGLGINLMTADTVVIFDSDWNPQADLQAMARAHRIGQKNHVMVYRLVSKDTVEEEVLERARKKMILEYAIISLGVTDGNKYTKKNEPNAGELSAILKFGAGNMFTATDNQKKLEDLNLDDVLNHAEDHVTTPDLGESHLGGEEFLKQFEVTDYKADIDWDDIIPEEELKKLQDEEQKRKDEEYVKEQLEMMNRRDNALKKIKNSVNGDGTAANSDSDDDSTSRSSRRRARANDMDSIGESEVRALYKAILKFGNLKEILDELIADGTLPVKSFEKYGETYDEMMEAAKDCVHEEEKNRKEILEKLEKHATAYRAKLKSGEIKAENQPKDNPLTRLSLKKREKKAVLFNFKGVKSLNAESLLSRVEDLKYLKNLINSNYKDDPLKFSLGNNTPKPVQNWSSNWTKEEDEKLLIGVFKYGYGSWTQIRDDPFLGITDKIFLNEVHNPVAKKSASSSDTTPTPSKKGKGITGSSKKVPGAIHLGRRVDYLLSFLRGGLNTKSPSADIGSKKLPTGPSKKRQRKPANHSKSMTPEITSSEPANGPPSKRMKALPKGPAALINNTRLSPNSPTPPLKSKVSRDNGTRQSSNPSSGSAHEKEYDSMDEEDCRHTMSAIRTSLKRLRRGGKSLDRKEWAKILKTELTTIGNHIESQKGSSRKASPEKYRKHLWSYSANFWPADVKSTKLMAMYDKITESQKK
Compound,Percent Effect [1] [%],Percent Effect [2] [%],Percent Effect [3] [%],Percent Effect [4] [%],Percent Effect [5] [%],Percent Effect [6] [%],Percent Effect [7] [%],Percent Effect [8] [%],Percent Effect [9] [%],Percent Effect [10] [%]
CCN1CCN(CC(C)(O)c2cccc(C(F)(F)F)c2)CC1 (stereo not given),-5.15,5.2,14.6,-3.92,-3.48,0.175,-14.6,2.94,-2.35,-0.754
O=C(NCc1nn(-c2ccccc2)c2c1CCC2)NC1CC1,-4.01,2.56,9.31,0.469,2.05,2.65,-3.46,1.44,8.43,-1.68
O=C(CCCOc1ccccc1Cl)N1CCCC(n2cncn2)C1 (stereo not given),-2.02,5.13,-18.2,6.1,-13.9,-5.03,-5.2,1.44,6.02,0.499
N#Cc1ccccc1OCCN1CCn2c(nnc2C2CC2)C1,1.03,2.67,-0.123,-0.602,-0.444,5.85,-1.08,2.63,2.56,-0.472
c1cnn(CC2CN(Cc3noc(C4CC4)n3)CCO2)c1 (stereo not given),-9.46,16,4.59,1.81,-3.1,10.8,7.98,3.68,7.69,-6.72
CCOc1ncccc1C(=O)N1CCCC1c1c(C)nn(C)c1OC (stereo not given),1.2,0,10.2,1.68,-2.25,-2.81,-1.22,4.9,11.8,-4.83
CNC(=O)CN(C)c1nc(-c2ccncc2)nc2c1CCN(C(C)=O)C2,-7.13,0,0.927,-1.07,2.45,9.59,-4.34,1.6,7.32,-3.67
CCc1ccc(O)c(C(=O)NC2CCN(S(=O)(=O)CC)CC2)c1,-6.37,17.9,-17.5,5.35,-4.92,10.2,20.5,1.44,22.9,-10.9
Cc1nnc2n1CCN(C(C(=O)NC1CC1)c1ccccc1)C2 (stereo not given),-3.46,2.56,6.36,3.47,3.69,5.72,8.81,3.35,13.2,-2.99
Cc1ccccc1CC(=O)N(C)C1CCN(c2ccccn2)CC1,-6.18,10.7,3.6,5.22,-1.33,15,6.38,5.79,12.8,-17.5
O=C1CCC(C(=O)NCc2nn(-c3ccccc3)c3c2CCC3)CN1 (stereo not given),-6.78,5.13,-2.63,-2.16,-2.46,1.96,22,1.44,6.02,0.942
CC(=O)c1sc(Nc2ccc(Cl)cn2)nc1C,-2.68,24.7,1.41,1.13,0.913,12.6,24.7,2.9,-37.5,-10.7
c1cnnc(N2CCCC(NCc3cn4ccccc4n3)C2)c1 (stereo not given),4.38,23.4,-9.09,-10.8,-1.43,26.5,17,8.82,11.8,-10.5
Cc1nc(C)n(CC2CN(CCOCC(F)(F)F)CCO2)n1 (stereo not given),-1.11,0,2.9,0.602,2.22,0.594,6.11,-1.58,2.56,-2.07
